Data taken from the supplement of paper PMC7411640.
Structures can show the parent of a compound that is named as a salt.

Tested on: MDA-MB-468
Test: phospho-S6 immunofluorescence (DAPI-normalised), per-plate z-score; higher = higher phospho-S6 signal (less pathway suppression)
Conditions: 24 h
Method: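 GPCR-targeted compound library (MedChemExpress HY-L006) tested on MDA-MB-468 PTEN-null TNBC cells in 384-well plates at 0.1, 1 or 10 uM, combined with vehicle, GDC0941 450 nM or lapatinib 1 uM, for 24 h. Phospho-S6 (S240/244) immunofluorescence normalised to DAPI and expressed as a per-plate z-score; values are the mean of biological triplicates.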

| Compound | phospho-S6 immunofluorescence (z-score) (co-treatment: GDC0941 450 nM) | phospho-S6 immunofluorescence (z-score) (co-treatment: lapatinib 1 uM) | phospho-S6 immunofluorescence (z-score) (co-treatment: vehicle) |
| --- | --- | --- | --- |
| CN1CCN(C2=Nc3ccccc3Oc3ccc(Cl)cc32)CC1 [Loxapine] (compound 10 µM) | 0.6 | -0.55 | 0.95 |
| OCc1cc(C(O)CNCCCCCCOCCCCc2ccccc2)ccc1O (configuration not stated) [Salmeterol (xinafoate)] (compound 10 µM) | 1.01 | -2.27 | 2.28 |
| CN1CCN(c2cc(-c3ccccc3)nc(N)n2)CC1 (compound 10 µM) | 0.39 | 0.06 | 1.14 |
| COc1cc2nc(N3CCN(C(=O)c4ccco4)CC3)nc(N)c2cc1OC [Prazosin (hydrochloride)] (compound 10 µM) | 2.1 | 0.54 | 0.24 |
| O=C(c1ccc(F)cc1)C1CCN(CCn2c(=O)[nH]c3ccccc3c2=O)CC1 [Ketanserin (tartrate)] (compound 10 µM) | 0.46 | -0.54 | 0.68 |
| CC(C)C[C@H](NC(=O)CNC(=O)[C@H](Cc1ccc(O)cc1)NC(=O)[C@H](CO)NC(=O)[C@H](Cc1c[nH]c2ccccc12)NC(=O)[C@H](Cc1cnc[nH]1)NC(=O)[C@@H]1CCC(=O)N1)C(=O)N[C@@H](CCCNC(=N)N)C(=O)N1CCC[C@H]1C(=O)NCC(N)=O [Gonadorelin (acetate)] (compound 10 µM) | -0.45 | 0.57 | 0.07 |
| CN1CCC(=C2c3ccccc3CC(=O)c3sccc32)CC1 [Ketotifen (fumarate)] (compound 10 µM) | 0.55 | -0.44 | 0.26 |
| CN(C)CCOC(c1ccccc1)c1ccccc1.Cn1c(=O)c2[nH]c(Cl)nc2n(C)c1=O [Dimenhydrinate] (compound 10 µM) | -1.22 | 0.01 | -0.02 |
| Cc1c(C(=O)NN2CCCCC2)nn(-c2ccc(Cl)cc2Cl)c1-c1ccc(Cl)cc1 [Rimonabant (Hydrochloride)] (compound 10 µM) | -3.49 | -4.25 | -5.97 |
| CN1CCN(C2=Nc3ccccc3Oc3ccc(Cl)cc32)CC1 [Loxapine (succinate)] (compound 10 µM) | 0.7 | 1.22 | -1.15 |
| CC(CN1c2ccccc2Sc2ccccc21)N(C)C (configuration not stated) [Promethazine (hydrochloride)] (compound 10 µM) | -1.86 | -2.76 | -0.84 |
| CCn1c2ccccc2c2cc(Nc3ccnc(NCCCN4CCOCC4)n3)ccc21 (compound 10 µM) | -3.59 | -8.74 | -10.3 |
| Clc1ccccc1CN1CCc2sccc2C1 [Ticlopidine (hydrochloride)] (compound 10 µM) | -1.14 | -0.33 | -0.63 |
| CC1OC2(CS1)CN1CCC2CC1 (configuration not stated) [Cevimeline (hydrochloride hemihydrate)] (compound 10 µM) | 0.65 | -0.04 | 0.89 |
| N=C(N)N/N=C/c1c(Cl)cccc1Cl [Guanabenz (Acetate)] (compound 10 µM) | 0.61 | -0.12 | -0.2 |
| C[C@H](Nc1cc(NS(=O)(=O)N2CCC2)nc(SCc2cccc(F)c2F)n1)[C@@H](O)CO (compound 10 µM) | -1.17 | -0.3 | -0.77 |
| NCCc1ccc(O)c(O)c1 [Dopamine (hydrochloride)] (compound 10 µM) | 0.84 | 0.53 | 0.15 |
| CN1[C@@H]2CC[C@H]1C[C@@H](OC(=O)c1c[nH]c3ccccc13)C2 [Tropisetron] (compound 10 µM) | 0.73 | 1.44 | 0.31 |
| CC(C)(C)C(=O)C(=Nc1ccc(Cl)cc1)NNc1ccc(Cl)cc1 (compound 10 µM) | -3.52 | -6.25 | -3.76 |
